In PubChem BioAssay (NCATS):
Records with an inconclusive call do not appear. Calls of active or inactive are those of the source. Unless noted, calls come from the whole dose curve; as a rule, active = well fitted curve in the direction sought with a large enough effect; inconclusive = small, poorly fitted or top-dose-only effect, or another doubt; inactive = no such curve, though single readings can be large; an effect the other way counts as inactive or inconclusive.

Tests used:
[1] = qHTS for Activators of Parkin Expression: LOPAC Validation Assay (NLuc Reporter) (AID 720572;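 note: 0% = DMSO and 100% = positive control compound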)
Outline: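 Cells harboring the Parkin-promoter coincidence reporter were treated for 24 h at seven concentrations. NLuc output was measured sequentially after the FLuc channel and scaled between DMSO and positive control values.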

[2] = qHTS for Activators of Parkin Expression: LOPAC Validation Assay (FLuc Reporter) (AID 720573;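 note: 0% = DMSO and 100% = positive control compounds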)
Outline: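 Neuronal cell line stably carrying FLuc/NLuc coincidence reporter under Parkin promoter; cells plated 24 h, then compounds added in 7-point dose response for 24 h at 37 C. FLuc luminescence read; normalized to DMSO and positive control (100%).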

[3] = molecular target: T1, Hexokinase-4 (Homo sapiens) + Glucokinase regulatory protein (Homo sapiens) (UniProt P35557+Q14397); assay: qHTS assay for inhibitors of recombinant human GCK-GKRP interaction: Diaphorase-coupled assay (AID 743205)
T1 sequence (P35557 whole entry, looked up): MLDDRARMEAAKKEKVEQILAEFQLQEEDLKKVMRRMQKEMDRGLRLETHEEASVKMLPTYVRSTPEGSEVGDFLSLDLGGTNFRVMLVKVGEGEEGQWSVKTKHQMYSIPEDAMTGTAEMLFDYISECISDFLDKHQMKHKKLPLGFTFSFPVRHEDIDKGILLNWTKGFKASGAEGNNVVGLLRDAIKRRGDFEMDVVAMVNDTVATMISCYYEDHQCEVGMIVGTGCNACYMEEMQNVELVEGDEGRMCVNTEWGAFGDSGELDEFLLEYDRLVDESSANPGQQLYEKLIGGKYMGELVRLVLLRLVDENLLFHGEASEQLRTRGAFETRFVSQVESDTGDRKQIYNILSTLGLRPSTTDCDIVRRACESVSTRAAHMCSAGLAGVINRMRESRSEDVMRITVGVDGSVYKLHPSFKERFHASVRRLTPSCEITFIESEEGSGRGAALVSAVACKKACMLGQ
T1 sequence (Q14397 whole entry, looked up): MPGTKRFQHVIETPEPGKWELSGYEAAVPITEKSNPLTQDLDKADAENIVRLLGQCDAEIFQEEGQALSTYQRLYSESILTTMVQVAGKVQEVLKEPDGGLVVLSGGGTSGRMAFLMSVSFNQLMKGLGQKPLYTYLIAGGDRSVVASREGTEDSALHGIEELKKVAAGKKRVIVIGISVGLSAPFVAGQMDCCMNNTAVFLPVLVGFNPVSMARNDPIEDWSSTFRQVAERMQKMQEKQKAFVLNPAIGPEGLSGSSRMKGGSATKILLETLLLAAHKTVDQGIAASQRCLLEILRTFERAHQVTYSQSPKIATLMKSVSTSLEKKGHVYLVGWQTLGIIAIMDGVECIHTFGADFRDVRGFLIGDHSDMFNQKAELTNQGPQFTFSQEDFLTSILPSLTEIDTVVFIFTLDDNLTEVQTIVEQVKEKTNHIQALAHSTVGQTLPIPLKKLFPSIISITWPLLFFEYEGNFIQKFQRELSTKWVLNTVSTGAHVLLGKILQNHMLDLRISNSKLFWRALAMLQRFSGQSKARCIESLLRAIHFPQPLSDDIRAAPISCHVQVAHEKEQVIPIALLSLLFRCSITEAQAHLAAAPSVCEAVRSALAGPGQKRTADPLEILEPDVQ
Outline: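 GST-GCK (10 nM) with FLAG-GKRP (10 nM), 5 mM glucose and 0.4 mM ATP in pH 7.6 Hepes; compounds preincubated 20 min with substrate. G6PDH/diaphorase coupling converts resazurin to resorufin, read kinetically (ex 525/em 590 nm) for 30 min.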

[4] = molecular target: T1, Hexokinase-4 (Homo sapiens) + Glucokinase regulatory protein (Homo sapiens); assay: qHTS assay for inhibitors of recombinant human GCK-GKRP interaction: ADP-Glo assay (AID 743206);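 note: plate controls were DMSO plus enzyme for no effect and no enzyme for full effect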
Outline: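 Pin-transferred compounds meet a 15 nM GST-GCK/15 nM FLAG-GKRP/2 uM S6P mix (dispense concentrations). ATP is then added to 0.4 mM final with 5 mM glucose, and the reaction runs 60 min at room temperature. ADP is quantified luminescently.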

[5] = molecular target: T1, Hexokinase-4 (Homo sapiens) + Glucokinase regulatory protein (Homo sapiens); assay: qHTS assay for inhibitors of recombinant human GCK-GKRP interaction: HTRF assay (AID 743207);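 note: 0% = DMSO with GCK present and -100% = DMSO wells lacking GCK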
Outline: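 GST-GCK and FLAG-GKRP (5 nM each) were combined with 2 uM S6P in pH 7.1 Hepes/MgCl2/KCl/DTT buffer, then compound and anti-FLAG XL665/anti-GST K antibodies were added. After 60 min at room temperature, HTRF 665/615 nm emission was read.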

[6] = qHTS Assay for Identifying Gametocytocidal Compounds (AID 743244);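 note: % is set by controls: 0 for no effect and ±100 for the full control effect; actives lower the fluorescent signal which means gametocytes are killed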; conditions: P. falciparum 3D7 stage III-V gametocytes, alamarBlue, 72 h; max response: stronger effect = lower value
Outline: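 Late gametocytes (III–V), P. falciparum 3D7; 72 h drug, then 24 h alamarBlue; resazurin reduction read by fluorescence.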

[7] = Natriuretic polypeptide receptor (hNpr1) antagonism - Pilot counterscreen GloSensor control cell line (AID 1347045; calls by dose curve; note: % is set by controls: 0 for no effect and ±100 for the full control effect)
Outline: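 The SNP-driven cGMP luminescence signal (50 uM, 20 min, room temperature) was measured in GloSensor HEK293 control cells. Compounds were tested as a LOPAC titration series and preincubated for 30-50 min.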

[8] = molecular target: Atrial natriuretic peptide receptor 1 (Homo sapiens) (UniProt P16066); assay: Natriuretic polypeptide receptor (hNpr1) antagonism - Pilot screen (AID 1347049; calls by dose curve;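 note: HEK293 cells with hNpr1 and GloSensor cGMP luciferase stimulated by 0.1 nM hNppA; agonist-evoked cGMP luminescence read 20 min after hNppA addition; % is set by controls: 0 for no effect and ±100 for the full control effect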)
Outline: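 Cells expressing receptor plus cGMP biosensor are seeded and incubated overnight at 37C, then loaded with GloSensor reagent (2% final) at room temperature for 2 h. Library compounds go on for 30 min. A pre-read precedes agonist (hNppA, 0.1 nM final) and a 20-min readout.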

[9] = molecular target: Atrial natriuretic peptide receptor 2 (Homo sapiens) (UniProt P20594); assay: Natriuretic polypeptide receptor (hNpr2) antagonism - Pilot subtype selectivity assay (AID 1347050; calls by dose curve; note: % is set by controls: 0 for no effect and ±100 for the full control effect)
Chain of Atrial natriuretic peptide receptor 2 (Homo sapiens) (P20594 whole entry, looked up): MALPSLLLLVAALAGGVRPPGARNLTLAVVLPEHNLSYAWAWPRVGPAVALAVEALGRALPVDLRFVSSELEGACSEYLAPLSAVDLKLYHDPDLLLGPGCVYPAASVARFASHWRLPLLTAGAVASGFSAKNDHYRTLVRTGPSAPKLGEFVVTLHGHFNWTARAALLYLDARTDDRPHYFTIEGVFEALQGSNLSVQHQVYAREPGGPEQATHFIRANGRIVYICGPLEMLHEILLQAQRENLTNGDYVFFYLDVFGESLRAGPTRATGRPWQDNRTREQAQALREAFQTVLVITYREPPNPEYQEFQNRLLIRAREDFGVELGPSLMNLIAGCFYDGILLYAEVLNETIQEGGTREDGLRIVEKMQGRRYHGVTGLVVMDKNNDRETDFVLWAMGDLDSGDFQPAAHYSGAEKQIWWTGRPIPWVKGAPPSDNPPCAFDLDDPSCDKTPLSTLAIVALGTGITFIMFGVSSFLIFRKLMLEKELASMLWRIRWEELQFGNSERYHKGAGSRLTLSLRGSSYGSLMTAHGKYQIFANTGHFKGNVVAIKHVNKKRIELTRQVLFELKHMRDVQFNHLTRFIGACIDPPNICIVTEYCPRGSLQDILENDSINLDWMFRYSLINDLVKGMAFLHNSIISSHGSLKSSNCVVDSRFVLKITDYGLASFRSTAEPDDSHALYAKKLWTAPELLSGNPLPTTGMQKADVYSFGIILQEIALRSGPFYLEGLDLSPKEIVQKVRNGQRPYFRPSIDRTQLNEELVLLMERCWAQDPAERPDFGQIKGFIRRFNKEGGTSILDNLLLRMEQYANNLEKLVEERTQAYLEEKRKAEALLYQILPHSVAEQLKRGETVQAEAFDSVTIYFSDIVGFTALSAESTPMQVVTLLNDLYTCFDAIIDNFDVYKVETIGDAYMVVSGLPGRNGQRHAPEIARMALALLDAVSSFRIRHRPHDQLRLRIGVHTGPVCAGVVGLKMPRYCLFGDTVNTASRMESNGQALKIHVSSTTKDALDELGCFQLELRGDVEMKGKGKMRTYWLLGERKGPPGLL
Outline: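 Read-out: GloSensor luminescence (CCD imager), baseline vs post-stimulation. HEK293 cells expressing hNpr2; compounds pre-incubated 30-50 min at ambient temperature; hNppC 1 nM final, 20 min.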

[10] = NS1 protein of Zika virus - qHTS assay to identify small molecule inhibitors in human HEK 293 cells (AID 1347053);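 note: plate controls were infected untreated cells for no effect and uninfected cells for full effect; nearly all actives have a fitted effect of over 55% in size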
Outline: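 Read-out is a two-antibody TR-FRET for ZIKV NS1, normalized between uninfected cells and infected cells. Compound added 1 h before MR766 infection at MOI 0.5; human HEK 293 cells incubated 24 h, 37 C.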

[11] = molecular target: T2, Tyrosine-protein phosphatase non-receptor type substrate 1 (Homo sapiens) + Leukocyte surface antigen CD47 (Homo sapiens) (UniProt P78324+Q08722); assay: CD47-SIRPalpha protein protein interaction - LANCE assay qHTS validation (AID 1347057; active = well fitted curve in the direction sought with a large enough effect in the signal ratio, with a control signal flat, not every such curve was filed as active; the % refers to the signal ratio; note: 0% is about no effect)
T2 sequence (P78324 whole entry, looked up, the tested form may be a part): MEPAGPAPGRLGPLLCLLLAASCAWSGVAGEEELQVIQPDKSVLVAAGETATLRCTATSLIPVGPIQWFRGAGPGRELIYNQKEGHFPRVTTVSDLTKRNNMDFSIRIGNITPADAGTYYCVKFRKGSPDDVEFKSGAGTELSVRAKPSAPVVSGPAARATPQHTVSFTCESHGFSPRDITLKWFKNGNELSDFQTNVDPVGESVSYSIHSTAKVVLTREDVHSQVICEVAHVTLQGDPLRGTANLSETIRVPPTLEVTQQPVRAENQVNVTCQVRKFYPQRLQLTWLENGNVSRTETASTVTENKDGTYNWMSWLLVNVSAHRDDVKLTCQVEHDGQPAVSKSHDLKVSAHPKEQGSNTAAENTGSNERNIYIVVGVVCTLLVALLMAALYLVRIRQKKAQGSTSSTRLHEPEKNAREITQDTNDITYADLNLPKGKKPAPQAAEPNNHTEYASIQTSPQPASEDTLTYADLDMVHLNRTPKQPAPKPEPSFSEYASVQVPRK
T2 sequence (Q08722 whole entry, looked up, the tested form may be a part): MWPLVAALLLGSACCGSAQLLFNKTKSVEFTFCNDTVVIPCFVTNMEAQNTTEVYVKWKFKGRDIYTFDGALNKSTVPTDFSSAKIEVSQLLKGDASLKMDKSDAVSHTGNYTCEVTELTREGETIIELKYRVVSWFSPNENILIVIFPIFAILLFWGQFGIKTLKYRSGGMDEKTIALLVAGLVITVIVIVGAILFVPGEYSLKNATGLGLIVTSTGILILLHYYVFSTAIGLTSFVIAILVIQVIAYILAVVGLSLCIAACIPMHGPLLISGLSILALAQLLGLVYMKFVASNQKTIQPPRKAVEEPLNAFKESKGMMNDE
Outline: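 Inhibition of soluble CD47/SIRPalpha ectodomain association by titrated compounds, measured as 665/615 nm time-resolved FRET ratio after sequential 30 min room-temperature incubations.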

[12] = molecular target: T2, Tyrosine-protein phosphatase non-receptor type substrate 1 (Homo sapiens) + Leukocyte surface antigen CD47 (Homo sapiens); assay: CD47-SIRPalpha protein protein interaction - HTRF assay qHTS validation (AID 1347058; active = well fitted curve in the direction sought with a large enough effect in the signal ratio, not every such curve was filed as active; the % refers to the signal ratio; note: 0% is about no effect)
Outline: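 Soluble extracellular domains (6His-CD47, Avi-tag-biotinylated SIRPalpha) in PBS pH 7.4 with 0.05% IGEPAL CA-630. Compounds were preincubated 30 min at RT with CD47 and anti-His-Eu, then SIRPalpha and SAV-XL665 were added. TR-FRET 665/615 ratio.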

[13] = molecular target: T2, Tyrosine-protein phosphatase non-receptor type substrate 1 (Homo sapiens) + Leukocyte surface antigen CD47 (Homo sapiens); assay: CD47-SIRPalpha protein protein interaction - Alpha assay qHTS validation (AID 1347059);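 note: bead proximity luminescence from CD47 binding SIRPalpha after compound preincubation with SIRPalpha; % is set by controls: 0 for no effect and ±100 for the full control effect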
Outline: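 In PBS (pH 7.4) with 0.05% IGEPAL CA-630, compound is preincubated with biotin-Avi-SIRPalpha ectodomain before His-CD47 ectodomain and affinity beads are added. Light-protected room-temperature incubations; AlphaScreen readout.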

[14] = system: Zika virus NS2B-NS3 protease (unlinked); assay: Optimization of GU AMC qHTS for Zika virus inhibitors: Unlinked NS2B-NS3 protease assay (AID 1347151);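 note: 0% = no-inhibitor control and -100% = no-enzyme control; nearly all actives have a fitted effect of over 80% in size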
Outline: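 Noncovalent complex of NS2B hydrophilic domain and NS3 protease domain, 25 nM final, in 10 mM Tris-HCl pH 8.0, 0.01% Tween 20. AMC fluorescence change over 15 min at room temperature was fitted to a 4-parameter Hill equation.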

[15] = system: Zika virus NS2B-NS3 protease; assay: Primary screen GU AMC qHTS for Zika virus inhibitors (AID 1347154);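 note: 0% = no-inhibitor control and -100% = no-enzyme control; nearly all actives have a fitted effect of over 70% in size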
Outline: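 Unlinked Zika NS2B hydrophilic domain/NS3 protease domain noncovalent complex (25 nM final) in 10 mM Tris-HCl pH 8.0, 0.01% Tween 20, with AMC peptide substrate. Fluorescence (ex 340, em 450 nm) change over 15 min, room temperature; percent inhibition fitted to 4-parameter Hill equation.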

[16] = molecular target: Lysine-specific demethylase 5B (Homo sapiens) (UniProt Q9UGL1); assay: Optimization screen for KDM5B Histone Demethylases FDH coupled qHTS against the LOPAC library (AID 1347166); note: 0% is about no effect
Outline: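 KDM5BDeltaAP (200nM final) in 50mM HEPES pH 7.5, 0.01% Tween-20 was preincubated with compound for 10 min at room temperature. A substrate mix of 12.5uM H3K4Me3, 25uM a-ketoglutarate, ascorbate, Fe2+, NAD+ and formaldehyde dehydrogenase was then added. NADH fluorescence (340/450 nm) was read initially and after 30 min.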

[17] = qHTS to identify inhibitors of the type 1 interferon - major histocompatibility complex class I in skeletal muscle: primary screen against the NCATS LOPAC collection (AID 1347405)
Outline: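 IFN-beta-stimulated (4 ng/ml) HLA-B HiBiT knock-in myoblasts, compound-treated 24 hrs up to 46 uM final; signal via LgBiT complementation and furimazine luminescence.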

[18] = qHTS for inhibitors of adenylyl cyclases using a fission yeast platform: a pilot screen against the NCATS LOPAC library (AID 1347410);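 note: plate controls were DMSO vehicle for no effect and DPI positive control for full effect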
Outline: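 S. pombe CHP2027 (AC9-GNAS-PDE4D2) carrying a PKA-repressed fbp1-GFP reporter was exposed to LOPAC compounds (final up to 57 µM) for 18 h at 30C in the dark, in EMM with histidine, lysine and uracil; GFP gain-of-signal read by laser scanning cytometry.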

[19] = Validation qHTS assay for inhibitors of Activation Induced Cytidine Deaminase (AID): UDG Counterscreen signal (AID 1347427); note: 0% is about no effect
Outline: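 Fluorescence at 560 nm excitation, 665 nm emission reports UDG signal after 250 mM NaOH (2x) addition and 30 min. Enzymes (AID 1 uM, UDG 2 U/mL, at 4/3x) preincubated 10 min with compound, then 4 h with 4x 250 nM DJC20/DJC23 substrate at room temperature.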

[20] = molecular target: Single-stranded DNA cytosine deaminase (Homo sapiens) (UniProt Q9GZX7); assay: Validation qHTS assay for inhibitors of Activation Induced Cytidine Deaminase (AID): AID signal (AID 1347429); note: % is set by controls: 0 for no effect and ±100 for the full control effect
Chain of Single-stranded DNA cytosine deaminase (Homo sapiens) (Q9GZX7 whole entry, looked up): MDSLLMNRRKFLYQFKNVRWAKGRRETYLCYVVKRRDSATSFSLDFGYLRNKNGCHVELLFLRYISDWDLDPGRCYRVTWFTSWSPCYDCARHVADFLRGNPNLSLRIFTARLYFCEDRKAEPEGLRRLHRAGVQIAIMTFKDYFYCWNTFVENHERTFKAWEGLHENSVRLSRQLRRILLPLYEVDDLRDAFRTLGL
Outline: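 Compounds (up to 114 uM final) are tested against AID plus UDG using DJC20/DJC23 FRET substrate. Reactions incubate 4 hr at room temperature, receive NaOH for 30 min, and are read at Ex 540/Em 590 nm.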

[21] = molecular target: Calcium and integrin-binding protein 1 (Homo sapiens) (UniProt Q99828); assay: Validation qHTS for Identification of Calcium Integrin Binding protein 1 (CIB1) Competitor (AID 1508618); note: % is set by controls: 0 for no effect and ±100 for the full control effect
Chain of Calcium and integrin-binding protein 1 (Homo sapiens) (Q99828 whole entry, looked up): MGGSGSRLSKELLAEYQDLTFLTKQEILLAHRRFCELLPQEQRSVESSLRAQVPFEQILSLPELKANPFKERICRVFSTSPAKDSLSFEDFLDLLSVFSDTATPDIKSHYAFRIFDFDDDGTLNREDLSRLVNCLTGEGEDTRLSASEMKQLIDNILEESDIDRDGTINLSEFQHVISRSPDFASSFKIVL
Outline: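 CIB1-GST (1 uM final) incubated 15 min at room temperature with compounds (up to 114 uM), then FITC-labelled alphaIIb peptide (100 nM) added. FP read (Ex 480/Em 540) after 15 min, pH 7.4 buffer containing 5 mM CaCl2.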

[22] = Primary qHTS for small molecule stabilizers of the endoplasmic reticulum resident proteome: Secreted ER Calcium Modulated Protein (SERCaMP) assay (AID 1508630); note: % is set by controls: 0 for no effect and ±100 for the full control effect
Outline: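 The SH-SY5Y reporter protocol was run at 3 concentrations up to 38.3 uM (primary) or 11 concentrations (follow-up): 16 h compound, 100 nM thapsigargin for 4 h, then extracellular luciferase luminescence.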

Papain (Carica papaya) = Papain (Carica papaya) (UniProt P00784); assay: Primary qHTS assay for inhibitors of the protease papain (AID 1645873)
Chain of Papain (Carica papaya) (P00784 whole entry, looked up): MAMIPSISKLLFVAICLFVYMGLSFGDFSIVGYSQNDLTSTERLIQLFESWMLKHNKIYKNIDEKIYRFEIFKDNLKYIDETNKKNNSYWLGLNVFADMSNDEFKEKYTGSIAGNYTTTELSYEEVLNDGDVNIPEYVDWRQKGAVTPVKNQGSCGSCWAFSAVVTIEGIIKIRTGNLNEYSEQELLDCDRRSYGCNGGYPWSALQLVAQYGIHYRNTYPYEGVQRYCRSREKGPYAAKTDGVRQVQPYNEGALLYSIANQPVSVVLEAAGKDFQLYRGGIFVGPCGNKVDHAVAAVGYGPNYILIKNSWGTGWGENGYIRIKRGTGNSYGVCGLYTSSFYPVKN

[23] = molecular target: Catechol O-methyltransferase (Homo sapiens) (UniProt P21964); assay: Confirmatory Screen for Target Class Profiling of Small Molecule Inhibitors of Methyltransferases (AID 1745852; calls by dose curve); conditions: MTase-Glo luminescence, SAH detection, recombinant enzyme; measured here: COMT max response; stronger effect = lower value
Chain of Catechol O-methyltransferase (Homo sapiens) (P21964 whole entry, looked up): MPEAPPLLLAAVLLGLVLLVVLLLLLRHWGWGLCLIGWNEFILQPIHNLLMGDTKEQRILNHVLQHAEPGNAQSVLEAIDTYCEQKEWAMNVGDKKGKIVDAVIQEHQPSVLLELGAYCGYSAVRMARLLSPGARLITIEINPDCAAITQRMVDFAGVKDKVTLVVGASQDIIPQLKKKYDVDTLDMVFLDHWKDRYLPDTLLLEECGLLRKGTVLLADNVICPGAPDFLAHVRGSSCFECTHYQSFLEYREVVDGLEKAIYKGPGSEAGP

[24] = molecular target: Guanidinoacetate N-methyltransferase (Homo sapiens) (UniProt Q14353); assay: as above; conditions: activity change, negative = inhibition: at 57.3 µM (top of the series) unless noted
[25] = molecular target: Nicotinamide N-methyltransferase (Homo sapiens) (UniProt P40261); assay: as above; conditions: MTase-Glo luminescence, SAH detection, recombinant enzyme; measured here: NNMT max response; stronger effect = lower value
Chain of Nicotinamide N-methyltransferase (Homo sapiens) (P40261 whole entry, looked up): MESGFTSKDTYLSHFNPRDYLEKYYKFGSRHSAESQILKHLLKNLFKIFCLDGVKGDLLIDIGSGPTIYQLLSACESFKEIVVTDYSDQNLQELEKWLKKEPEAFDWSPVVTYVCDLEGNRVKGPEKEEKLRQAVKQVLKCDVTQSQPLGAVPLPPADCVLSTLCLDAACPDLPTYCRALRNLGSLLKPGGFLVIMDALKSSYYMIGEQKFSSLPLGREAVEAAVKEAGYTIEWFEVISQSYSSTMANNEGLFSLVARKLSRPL

[26] = molecular target: Phenylethanolamine N-methyltransferase (Homo sapiens) (UniProt P11086); assay: as above; conditions: MTase-Glo luminescence, SAH detection, recombinant enzyme; measured here: PNMT max response; stronger effect = lower value
Chain of Phenylethanolamine N-methyltransferase (Homo sapiens) (P11086 whole entry, looked up): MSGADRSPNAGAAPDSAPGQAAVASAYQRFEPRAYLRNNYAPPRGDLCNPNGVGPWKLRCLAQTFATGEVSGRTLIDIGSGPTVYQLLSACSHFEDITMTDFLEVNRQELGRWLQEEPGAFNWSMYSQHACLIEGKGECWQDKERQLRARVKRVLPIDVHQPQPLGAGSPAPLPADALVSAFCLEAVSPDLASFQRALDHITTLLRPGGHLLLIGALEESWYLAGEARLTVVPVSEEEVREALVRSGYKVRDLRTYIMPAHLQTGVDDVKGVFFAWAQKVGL

[27] = molecular target: Metallo-beta-lactamase type 2 (Klebsiella pneumoniae) (UniProt C7C422); assay: qHTS to identify inhibitors of the New Delhi Metallo-beta-lactamase (NDM): assay validation screen against the NCATS LOPAC Collection (AID 1794843); note: % is set by controls: 0 for no effect and ±100 for the full control effect
Outline: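 Absorbance at 485 nm from nitrocefin turnover (50 uM solution added), read at plateau, gives the read-out. Compounds in DMSO were incubated first with 2 nM final NDM-1 in pH 7.0 HEPES buffer containing 1 uM ZnSO4 and 0.01% Tween20.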

[28] = molecular target: Glutathione peroxidase 1 (Homo sapiens) (UniProt P07203); assay: Primary qHTS Assay for Inhibitors of Recombinant Selenoprotein Glutathione Peroxidase 1 (GPX1) (AID 1845191); note: nearly all actives have a fitted effect of over 65% in size
Chain of Glutathione peroxidase 1 (Homo sapiens) (P07203 whole entry, looked up): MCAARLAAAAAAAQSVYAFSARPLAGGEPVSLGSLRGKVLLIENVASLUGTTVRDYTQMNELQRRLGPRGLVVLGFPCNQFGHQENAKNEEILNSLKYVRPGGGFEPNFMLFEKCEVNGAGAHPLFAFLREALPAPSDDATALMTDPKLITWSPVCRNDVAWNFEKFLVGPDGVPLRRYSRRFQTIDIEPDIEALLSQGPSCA
Outline: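 GPX1 10 nM, GR 100 nM, GSH 1 mM, NADPH 0.5 mM, CHP 0.5 mM (final). 30-min cpd preincubation, RT. Ex340/Em450 read t=0, t=15 min.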

C[C@H](Cc1ccccc1)Nc1ncnc2c1ncn2[C@@H]1O[C@H](CO)[C@@H](O)[C@H]1O
-28.1%: activity [23]
-3.97%: activity change, negative = inhibition [24]
4.48%: activity [25]
inactive: outcome [1] | Potency [2] | outcome [3] | outcome [4] | outcome [5] | max response [6] -7.31% | Potency [7] | Potency [8] | Potency [9] | outcome [10] | outcome [11] | outcome [12] | Potency [13] | Potency [14] | Potency [15] | outcome [16] | Potency [17] | outcome [18] | outcome [19] | Potency [20] | outcome [21] | Potency [22] | Potency (Papain (Carica papaya)) | Potency [27] | Potency [28]
-12.3%: activity [26]
